Results from PubChem BioAssay (NCI).
This is part of a sample that, as a whole, favours compounds with a hit. Of some 79,000 tested, about 15% had one in any assay. Unmarked numbers belong to inactive results. The source made the active and inactive calls. No stated cut-off is given here; in the data, active means growth inhibition above about 70%; inactive means the rest.

Assay: NCI Yeast Anticancer Drug Screen. Data for the rad52 strain (AID 147);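 further: 0% = growth of vehicle-treated control cultures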
Conditions: S. cerevisiae rad52 mutant growth inhibition, hits give high values
Protocol: Growth inhibition of yeast strains with defined genetic alterations is measured as a screen for potential anti-cancer activity. Selected strains with alterations in DNA damage repair or cell cycle control were exposed to compounds and growth inhibition was measured relative to vehicle treated controls. The strain used in this assay is rad52

Compound	growth inhibition (at 1.2 µM)	growth inhibition (at 3.7 µM)	growth inhibition (at 11.0 µM)	growth inhibition (at 33.0 µM)	growth inhibition (at 100.0 µM)
COc1ccc(N=C2C(=O)Nc3ccc(Br)cc32)cc1	14%	15%	18%	23%	17%
O=C(NC(Nc1ccc(F)c(Cl)c1)(C(F)(F)F)C(F)(F)F)C(C(F)(F)F)C(F)(F)F	-2%	12%	70% (active)	93% (active)	97% (active)
CN(C)Cc1cc(N=Nc2ccc(Cl)cc2)cc(CN(C)C)c1O	8%	8%	8%	16%	58%
C/C(=N/NC(=S)N1CCCCCC1)c1cccc(/C(C)=N\NC(=S)N2CCCCCC2)n1	19%	25%	54%	73% (active)	71% (active)
COc1cccc2nc3ccccc3nc12	1%	7%	34%	90% (active)	97% (active)
O=C1Nc2ccccc2/C1=C/COc1ccccc1	1%	8%	27%	90% (active)	98% (active)
O=C(OCCN1CCCCCC1)C(c1ccsc1)C1CCCCC1 (stereo not given)	15%	14%	50%	57%	50%
Cc1nn(-c2cc(Cl)ccc2[N+](=O)[O-])c(C)c1Cl	1%	3%	2%	3%	2%
